# Source: PubChem (National Center for Advancing Translational Sciences (NCATS))
# Compounds with a hit are over-represented: about 21% of the library has one in this group of screens.
# RORg inh: qHTS for inhibitors of ROR gamma transcriptional activity; Nuclear receptor ROR-gamma (Mus musculus), P51450; Drosophila S2 Gal4-RORgamma UAS-luciferase reporter, 20 h; Potency, µM (highest dose often 53.6 µM), inactives show at the top dose activity change, negative = inhibition, actives largely listed as inhibitors; actives 5.4% (n = 310,000); AID 2551, 2010; note: potency is the fitted concentration of half-maximal effect; nearly all actives have a fitted effect of over 60% in size
# Target sequence (P51450 whole entry, looked up, the tested form may be a part): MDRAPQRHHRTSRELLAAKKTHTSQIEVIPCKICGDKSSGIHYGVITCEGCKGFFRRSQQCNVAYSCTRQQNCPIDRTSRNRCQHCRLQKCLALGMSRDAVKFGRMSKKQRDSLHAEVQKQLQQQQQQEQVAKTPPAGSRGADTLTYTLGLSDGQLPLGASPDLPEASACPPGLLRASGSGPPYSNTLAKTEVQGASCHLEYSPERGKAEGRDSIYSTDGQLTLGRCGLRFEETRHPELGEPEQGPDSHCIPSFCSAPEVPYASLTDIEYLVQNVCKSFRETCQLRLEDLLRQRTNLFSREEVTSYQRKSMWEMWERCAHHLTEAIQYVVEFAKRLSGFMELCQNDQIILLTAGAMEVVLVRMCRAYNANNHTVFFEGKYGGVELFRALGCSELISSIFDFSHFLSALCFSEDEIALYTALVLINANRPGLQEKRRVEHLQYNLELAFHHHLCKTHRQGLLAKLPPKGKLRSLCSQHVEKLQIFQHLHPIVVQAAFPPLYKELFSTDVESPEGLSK
#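 Stable Schneider cell line, Gal4 DNA-binding domain fused to ROR gamma, UAS-luciferase. Cmpd 1 hr RT → CuSO4 700 uM final → 20 hr RT → luciferase reagent 10 min → luminescence.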
# VP16 counter: VP16 counterscreen qHTS for inhibitors of ROR gamma transcriptional activity. Drosophila S2 Gal4-VP16 UAS-luciferase, luminescence, 20 h. Potency, µM (titrated, usually from 53.6 µM), for inactives: at the highest dose activity, negative = inhibition, usual class: inhibitors. actives 3.5% (n = 310,000). AID 2546, 2010;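 note: Gal4-VP16 expression switched on by copper sulfate through the metallothionein promoter; potency is the fitted concentration of half-maximal effect; nearly all actives have a fitted effect of over 50% in size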
# DT40 TDP1 no CPT: qHTS for Inhibitors of human tyrosyl-DNA phosphodiesterase 1 (TDP1): qHTS in cells in absence of CPT | actives 15% (n = 420,000) | Potency, µM (doses to about 46.2 µM), without a hit: top-dose activity change, negative = growth inhibition, most hits filed as inhibitors | DT40 Tdp1-/- hTDP1 cells, no CPT, ATP luminescence, 48 h; note: potency is the fitted concentration of half-maximal effect; nearly all actives have a fitted effect of over 55% in size
#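 Chicken DT40 Tdp1-/- cells complemented with human TDP1, screened without camptothecin (DMSO vehicle only), 400 cells/well. Compounds pin-transferred, cells incubated at 37 °C for at least 48 hr. Growth read as ATP-dependent luminescence (CellTiter-Glo, 30 min at RT).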
# IL1B secr inh: qHTS for Inhibitors of Inflammasome Signaling: IL-1-beta AlphaLISA Primary Screen; AID 743279, 2014; THP-1 LPS/ATP IL-1B secretion, AlphaLISA, 16 h; hits give low values; activity change, % at 57.5 µM; actives 4.7% (n = 360,000); in the data active = activity change below about -50%; inconclusive = mostly about -30% to -49%
#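 Secreted IL-1B measured by AlphaLISA bead assay after 16 h compound exposure of THP-1 cells; compounds (final up to 57.5 uM) added 1 h before LPS (250 ng/mL) and ATP (1.25 mM) stimulation; lower signal means less secretion.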
# TDP1 cell CPT: qHTS for Inhibitors of human tyrosyl-DNA phosphodiesterase 1 (TDP1): qHTS in cells in presence of CPT. chicken DT40 Tdp1-/-;hTDP1 cells + 20 nM CPT, ATP luminescence, 48 h. Potency, µM (doses to about 46.2 µM), for inactives: at the top dose activity change, negative = growth inhibition, most hits filed as inhibitors. actives 12% (n = 420,000). AID 686979, 2013; note: potency is the fitted concentration of half-maximal effect; nearly all actives have a fitted effect of over 55% in size
#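 Cell growth measured by CellTiter-Glo luminescence after a minimum 48 h, 37 C compound exposure with 20 nM CPT in Tdp1-knockout DT40 cells stably expressing hTDP1, seeded 400/well; qHTS titration format.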
# ELG1 repair inh: qHTS screen for small molecules that inhibit ELG1-dependent DNA repair in human embryonic kidney (HEK293T) cells expressing luciferase-tagged ELG1; actives 2.3% (n = 330,000); Potency, µM (titrated, usually from 46.1 µM), for the others: at the top dose activity change, negative = inhibition, actives largely listed as inhibitors; HEK293T ELG1-luciferase reporter, luminescence, 16 h; DNA damage induced by 5-fluorouridine; note: potency is the fitted concentration of half-maximal effect; nearly all actives have a fitted effect of over 55% in size
#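 HEK293T cells expressing luciferase-tagged ELG1 (2,000/well) received 5-Fluorouridine plus compound or DMSO for 16 hr at 37 °C. Luciferase was read by ONE-Glo luminescence after 30 min at room temperature.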
# Numbers without * were called inactive; ? = inconclusive; / = not tested or not shown. Unless noted, calls come from the whole dose curve; as a rule, active = well fitted curve in the direction sought with a large enough effect; inconclusive = small, poorly fitted or top-dose-only effect, or another doubt; inactive = no such curve, though single readings can be large; an effect the other way counts as inactive or inconclusive. % is set by controls: 0 for no effect and ±100 for the full control effect.
SMILES,RORg inh,VP16 counter,DT40 TDP1 no CPT,IL1B secr inh,TDP1 cell CPT,ELG1 repair inh
COc1cccc(-c2nn(C)c3sc(C(=O)NCc4ccc(C)cc4)cc23)c1,-3%,-2%,?,-19,?,?
COc1ccc(NC(=O)c2ccc(N3C(=O)C4CC=C(C)CC4C3=O)cc2)c(OC)c1 (centres undefined),-5%,5%,-28%,-19,-6%,-13%
COC(=O)[C@@]1(Cc2ccc(F)cc2)[C@H]2c3cc(C(=O)N4CCCC4)n(CCc4c[nH]c5cc(F)ccc45)c3C[C@H]2CN1C(=O)c1ccccc1,24%,0%,/,/,/,/
O=C(CCC(=O)c1ccccc1)Nc1ccc(C(=O)O)cc1,18%,6%,?,10,?,-6%
COc1ccc2cc1Oc1ccc(cc1)CC1c3cc(c(OC)cc3CCN1C)Oc1c(OC)c(OC)c(OC)c3c1C(C2)N(C)CC3 (centres undefined),0%,-2%,/,/,/,/
COc1ccc2nc(SCC(=O)N3CCCCC3)c(C#N)cc2c1,1%,0%,?,15,-6%,-2%
CCOc1ccc(-c2cc(C(=O)N3CCN(c4ccc(C)cc4)C(C)C3)c3ccccc3n2)cc1 (centres undefined),/,/,23µM*,/,21µM*,/
CCc1ccccc1NC(=S)N1CCN(c2ccccc2F)CC1,7.1µM*,?,?,6,-20%,5%
O=C(Nc1cc(Cl)cc(Cl)c1)c1cccc(OC(F)F)c1,?,0%,?,-95*,18µM*,?
CCOc1ccccc1Nc1cc(C)nc2ccccc12,/,/,?,-10,18µM*,/
COc1cccc(NC(=O)C2(C)CCN2Cc2ccccc2OC(F)F)c1 (centres undefined),/,/,16µM*,-13,21µM*,/
CC(C(=O)NCCS(=O)(=O)c1ccc(Br)cc1)S(=O)(=O)c1ccc(Cl)cc1 (centres undefined),34%,8%,?,-50*,-2%,-5%
COCCNC(=O)C1CCCN(C(=O)c2ccc3sccc3c2)CC1 (centres undefined),/,/,4%,0,-13%,/
CN(C(=O)c1ccccc1Br)C1CCS(=O)(=O)C1 (centres undefined),/,/,1%,3,7%,18%
CCOC(=O)c1cccc(NC(=O)C2CCCN2S(=O)(=O)c2cccc3cccnc23)c1 (centres undefined),-25%,?,-26%,24,-15%,-12%
Cc1sc2ncnc(SCC(=O)NCC3CCCO3)c2c1C (centres undefined),/,/,5.2µM*,30,0.26µM*,8%
Cc1ccccc1Nc1nc(N)nc(C)c1Br,/,/,15µM*,-3,?,/
O=C1c2ccc(-c3ccc(Cl)c(C(F)(F)F)c3)cc2S(=O)(=O)c2cccc(C(=O)N3CCN(c4ccc(Cl)cn4)CC3)c21,/,/,13µM*,-15,?,?
O=C(c1ccc(S(=O)(=O)N2CCOCC2)cc1)N1CCOCC1,24%,-6%,7%,4,-15%,-14%
CC1=C(C(=O)N2CCCCCC2)CC(CC(=O)NC2CCCCC2)C(=O)N1CCC1=CCCCC1 (centres undefined),/,/,?,-27,13µM*,/
